Test results: PubChem BioAssay (NCI)
This is part of a sample that, as a whole, favours compounds with a hit. Of some 83,000 tested, about 20% had one in any assay.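 Single-dose data. Exposure time 48 hours. Values below 10 considered active.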 A number with no mark means an inactive call. Calls of active or inactive are those of the source.

Each compound was assayed on A549/ATCC NSCLC (assay: NCI-60 one-dose screen, 48 h (100 = growth as untreated, 0 = no growth, -100 = all killed)). Settings: 10 µM.
`CC(C)N(CCOc1cccc(-c2nc3sccn3c2-c2ccnc(S(C)(=O)=O)n2)c1)C(C)C` showed a growth of 104%. In the case of `O=C(CSc1nnc(-c2ccc(Cl)cc2)o1)Nc1ccc(C(=O)/C=C/c2ccc(Cl)cc2)cc1`, the growth is reported as 95.6%. `CC[C@@H](C(=O)[C@@H](C)[C@@H](O)[C@H](C)[C@@H]1O[C@@H]([C@@H](CC)C(=O)N(CC)CC)CC[C@@H]1C)C1O[C@]2(C=CC(=O)[C@]3(CC[C@@](C)([C@H]4CC[C@](O)(CC)[C@H](C)O4)O3)O2)[C@H](C)C[C@@H]1C` (stereo not given in full) was tested, and the growth was 28.3%. Work on `COc1ccc(-c2onc(N)c2-c2cc(OC)c3c(c2)OCO3)cc1` yielded a growth of 32.2%. `CCN(CC)CCOc1cccc2c1C(=O)c1cccc(OCCN(CC)CC)c1C2=O` gave a growth of 17.5%. In the case of `COc1cc(/C=C/c2cc(/C=C/c3ccc(O)c(OC)c3)n(C(=O)Nc3ccc(C)cc3)n2)ccc1O`, the growth is reported as 4.71% (active). Work on `CCOC(=O)c1cc(C(=O)c2ccc(F)cc2F)n2ccccc12` yielded a growth of 86%. For `COc1cc2c(cc1NC(=O)C(Cl)Cl)-c1ccc(NC(=O)C(Cl)Cl)cc1C2`, the growth was -4.92% (active). `COc1ccc(-c2cc(-c3ccccc3)nc(SCCCC(=O)NO)n2)cc1` was tested, and the growth was -2.46% (active). In the case of `O=S(=O)(Oc1ccc(-c2ccc3sccc3c2)cc1)c1ccc(F)cc1`, the growth is reported as 94%. `COc1cc(-c2nn(-c3ccc(NC(=O)NCCCNC(=O)c4ccccc4)cc3)cc2-c2ccncc2)ccc1Cl` was tested, and the growth was 26%. With `CN(C)CCCOc1ccc(OCCCN(C)C)c2c1C(=O)c1ccccc1C2=O` the growth was 3.96% (active). With `COc1cccc(C2C(C#N)=C(N)Oc3cc(N)ccc32)c1` (stereo not given) the growth was 20.2%. For `COc1cc(/C=C/c2cc(/C=C/c3ccc(O)c(OC)c3)[nH]c(=O)n2)ccc1O`, the growth was 71.7%. `COc1ccc2nc(-c3ccc(Cl)cc3)cc(-c3nnc(SC/C(=N\O)c4ccccc4)n3-c3ccccc3)c2c1` gave a growth of 63.1%. With `CCOC(=O)CN(c1sc(C)c(C)c1C(=O)OCC)S(=O)(=O)c1ccc(C)cc1` the growth was 91.6%. With `COc1ccc(/C=C2/SC(=S)NC2=O)c(OC)c1OC` the growth was 79.5%. In the case of `CC(C)(C)OC(=O)N1CCc2c(sc3ncnc(N/N=C/c4ccccc4Br)c23)C1`, the growth is reported as 68.1%. Work on `NC(CSC(c1ccccc1)(c1ccccc1)c1cccc2ccccc12)C(=O)O` (stereo not given) yielded a growth of 92.7%. For `CN(C)CCCOc1ccccc1NC1=C(Cl)C(=O)C(Nc2ccccc2OCCCN(C)C)=C(Cl)C1=O`, the growth was -55.6% (active). Work on `NS(=O)(=O)c1ccc(Br)cc1` yielded a growth of 81.8%. With `CN(C)CCCOc1ccc(NC2=C(Cl)C(=O)C(Nc3ccc(OCCCN(C)C)cc3)=C(Cl)C2=O)cc1` the growth was -56.2% (active). `COc1ccc(-c2n[nH]nc2-c2cc(OC)c3c(c2OC)OCO3)cc1` gave a growth of 33.3%. With `C=CCn1c(SCC(=O)Nc2ccc(C(=O)/C=C/c3cc(OC)c(OC)c(OC)c3)cc2)nnc1-c1cc(-c2ccc(Cl)cc2)nc2ccccc12` the growth was 96.7%. Compound `COc1ccc(C2=Cn3c(CCC(=O)c4nc5ccccc5[nH]4)nnc3SC2)cc1` has a growth of 106%. `CCN1CCN(CCC(=O)Nc2cccc(-n3cc(-c4ccncc4)c(-c4ccc(Cl)c(OC)c4)n3)c2)CC1` was tested, and the growth was 8.56% (active). `N#CCc1csc(Cc2ccccc2)n1` showed a growth of 95.1%. For `Cc1[nH]c2ccccc2c1/C=N/Nc1ncnc2sc3c(c12)CCN(CC(=O)OC(C)(C)C)C3`, the growth was 65%. `CCCc1cn(CC(=O)Nc2nc3ccccc3s2)nn1` showed a growth of 98.4%. With `C/C=C/CSC(C)(C)C(=O)NC` the growth was 88.7%. In the case of `Cc1ccc(Cl)cc1NC(=O)CCl`, the growth is reported as 89.9%. With `CCOC(=O)c1cc(C(=O)c2ccc(OC)c(OC)c2)n2c1ccc1ccc3cccnc3c12` the growth was 36.8%. For `Cc1c(Cl)cccc1NC(=O)CCCl`, the growth was 92.8%. `Cc1ccc(NCCNCC(C)(C)O)c2c(=O)c3ccc(Cl)cc3sc12` was tested, and the growth was -42.9% (active). In the case of `OCC1OC(n2cnc3c(NCc4ccco4)ncnc32)C(O)C1O` (stereo not given), the growth is reported as 22.2%. Compound `NS(=O)(=O)Oc1ccc(NC(=O)C2CCCCCC2)cc1` has a growth of 96%. In the case of `COc1cc(-c2nn(-c3ccc(NC(=O)NCCNS(=O)(=O)c4ccc(F)cc4)cc3)cc2-c2ccncc2)ccc1Cl`, the growth is reported as 15.7%. With `NS(=O)(=O)Oc1ccc2c(ccn2C(=O)C23CC4CC(CC(C4)C2)C3)c1` the growth was 101%. For `COc1ccc(-c2cc(-c3ccc(Cl)cc3)nc(SCCCC(=O)NO)n2)cc1`, the growth was 5.47% (active). Work on `Nc1cc(Br)c(-c2nn3c(CCC(=O)c4nc5ccccc5[nH]4)nnc3s2)c(Br)c1` yielded a growth of 101%.

Each compound was assayed on 786-0 renal in the same assay as above. Settings: 10 µM.
`CC(C)N(CCOc1cccc(-c2nc3sccn3c2-c2ccnc(S(C)(=O)=O)n2)c1)C(C)C` was tested, and the growth was 97.3%. `O=C(CSc1nnc(-c2ccc(Cl)cc2)o1)Nc1ccc(C(=O)/C=C/c2ccc(Cl)cc2)cc1` gave a growth of 99.9%. For `CC[C@@H](C(=O)[C@@H](C)[C@@H](O)[C@H](C)[C@@H]1O[C@@H]([C@@H](CC)C(=O)N(CC)CC)CC[C@@H]1C)C1O[C@]2(C=CC(=O)[C@]3(CC[C@@](C)([C@H]4CC[C@](O)(CC)[C@H](C)O4)O3)O2)[C@H](C)C[C@@H]1C` (stereo not given in full), the growth was 34.6%. `COc1ccc(-c2onc(N)c2-c2cc(OC)c3c(c2)OCO3)cc1` gave a growth of 47.2%. With `CCN(CC)CCOc1cccc2c1C(=O)c1cccc(OCCN(CC)CC)c1C2=O` the growth was 38.6%. `COc1cc(/C=C/c2cc(/C=C/c3ccc(O)c(OC)c3)n(C(=O)Nc3ccc(C)cc3)n2)ccc1O` was tested, and the growth was -1.18% (active). With `CCOC(=O)c1cc(C(=O)c2ccc(F)cc2F)n2ccccc12` the growth was 90.6%. `COc1cc2c(cc1NC(=O)C(Cl)Cl)-c1ccc(NC(=O)C(Cl)Cl)cc1C2` showed a growth of 48.4%. `COc1ccc(-c2cc(-c3ccccc3)nc(SCCCC(=O)NO)n2)cc1` was tested, and the growth was -13.5% (active). In the case of `O=S(=O)(Oc1ccc(-c2ccc3sccc3c2)cc1)c1ccc(F)cc1`, the growth is reported as 96.3%. In the case of `COc1cc(-c2nn(-c3ccc(NC(=O)NCCCNC(=O)c4ccccc4)cc3)cc2-c2ccncc2)ccc1Cl`, the growth is reported as 14.8%. `CN(C)CCCOc1ccc(OCCCN(C)C)c2c1C(=O)c1ccccc1C2=O` gave a growth of 16.6%. With `COc1cccc(C2C(C#N)=C(N)Oc3cc(N)ccc32)c1` (stereo not given) the growth was 53.9%. `COc1cc(/C=C/c2cc(/C=C/c3ccc(O)c(OC)c3)[nH]c(=O)n2)ccc1O` gave a growth of 82.6%. `COc1ccc2nc(-c3ccc(Cl)cc3)cc(-c3nnc(SC/C(=N\O)c4ccccc4)n3-c3ccccc3)c2c1` was tested, and the growth was 88.1%. In the case of `CCOC(=O)CN(c1sc(C)c(C)c1C(=O)OCC)S(=O)(=O)c1ccc(C)cc1`, the growth is reported as 92.8%. In the case of `COc1ccc(/C=C2/SC(=S)NC2=O)c(OC)c1OC`, the growth is reported as 87.9%. `CC(C)(C)OC(=O)N1CCc2c(sc3ncnc(N/N=C/c4ccccc4Br)c23)C1` gave a growth of 69.2%. `NC(CSC(c1ccccc1)(c1ccccc1)c1cccc2ccccc12)C(=O)O` (stereo not given) was tested, and the growth was 98.2%. For `CN(C)CCCOc1ccccc1NC1=C(Cl)C(=O)C(Nc2ccccc2OCCCN(C)C)=C(Cl)C1=O`, the growth was -95.4% (active). In the case of `NS(=O)(=O)c1ccc(Br)cc1`, the growth is reported as 89%. With `CN(C)CCCOc1ccc(NC2=C(Cl)C(=O)C(Nc3ccc(OCCCN(C)C)cc3)=C(Cl)C2=O)cc1` the growth was -50% (active). Compound `COc1ccc(-c2n[nH]nc2-c2cc(OC)c3c(c2OC)OCO3)cc1` has a growth of 65.6%. `C=CCn1c(SCC(=O)Nc2ccc(C(=O)/C=C/c3cc(OC)c(OC)c(OC)c3)cc2)nnc1-c1cc(-c2ccc(Cl)cc2)nc2ccccc12` showed a growth of 74.2%. `COc1ccc(C2=Cn3c(CCC(=O)c4nc5ccccc5[nH]4)nnc3SC2)cc1` gave a growth of 104%. With `CCN1CCN(CCC(=O)Nc2cccc(-n3cc(-c4ccncc4)c(-c4ccc(Cl)c(OC)c4)n3)c2)CC1` the growth was -47.6% (active). `N#CCc1csc(Cc2ccccc2)n1` was tested, and the growth was 108%. Work on `Cc1[nH]c2ccccc2c1/C=N/Nc1ncnc2sc3c(c12)CCN(CC(=O)OC(C)(C)C)C3` yielded a growth of 47.1%. Compound `CCCc1cn(CC(=O)Nc2nc3ccccc3s2)nn1` has a growth of 108%. With `C/C=C/CSC(C)(C)C(=O)NC` the growth was 108%. Work on `Cc1ccc(Cl)cc1NC(=O)CCl` yielded a growth of 81.2%. `CCOC(=O)c1cc(C(=O)c2ccc(OC)c(OC)c2)n2c1ccc1ccc3cccnc3c12` was tested, and the growth was 33.3%. `Cc1c(Cl)cccc1NC(=O)CCCl` gave a growth of 103%. `Cc1ccc(NCCNCC(C)(C)O)c2c(=O)c3ccc(Cl)cc3sc12` was tested, and the growth was 54%. Compound `OCC1OC(n2cnc3c(NCc4ccco4)ncnc32)C(O)C1O` (stereo not given) has a growth of 18.2%. Compound `NS(=O)(=O)Oc1ccc(NC(=O)C2CCCCCC2)cc1` has a growth of 107%. For `COc1cc(-c2nn(-c3ccc(NC(=O)NCCNS(=O)(=O)c4ccc(F)cc4)cc3)cc2-c2ccncc2)ccc1Cl`, the growth was -8.2% (active). With `NS(=O)(=O)Oc1ccc2c(ccn2C(=O)C23CC4CC(CC(C4)C2)C3)c1` the growth was 110%. In the case of `COc1ccc(-c2cc(-c3ccc(Cl)cc3)nc(SCCCC(=O)NO)n2)cc1`, the growth is reported as 3.69% (active). Compound `Nc1cc(Br)c(-c2nn3c(CCC(=O)c4nc5ccccc5[nH]4)nnc3s2)c(Br)c1` has a growth of 99.8%.
